According to PubChem BioAssay (EPA / NIEHS):
Active and inactive are the calls of the source. Rule for the calls: active = hit-call score of the fitted dose curve at least 0.9, where 1 is the maximum; inactive = score below 0.9.

How the values were obtained:
[1] = ATG_CRE_CIS: Attagene CIS-FACTORIAL HepG2 Assay for human cAMP Responsive Element (CRE) binding protein 3 (AID 2282926); settings: HepG2 CRE cis-reporter, Attagene multiplexed mRNA; actives raise or lower the signal
Summary of the method: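 Endogenous CRE-binding activity in HepG2 is reported through a cis-regulated transfected reporter. Following a day of exposure, mRNA levels are determined by reverse transcription PCR and fluorescent fragment analysis; fits run in both directions versus DMSO.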

[2] = biological target: CCAAT/enhancer-binding protein beta (Homo sapiens) (UniProt P17676); experiment: ATG_C_EBP_CIS: Attagene CIS-FACTORIAL HepG2 Assay for human CCAAT/Enhancer Binding Protein (C/EBP) beta (AID 2282927); settings: HepG2 Attagene cis-factorial transcription factor reporter; actives raise or lower the signal
Summary of the method: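 RT-PCR/capillary electrophoresis fluorescence of reporter mRNA, 24 h post-dose, in HepG2 cells carrying transfected cis-promoter reporter units. Bidirectional curve fitting against DMSO baseline captures gain or loss of signal.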

[3] = ATG_CMV_CIS: Attagene CIS-FACTORIAL HepG2 Assay for human CMV (Internal Marker) (AID 2282928); settings: HepG2 CMV promoter reporter, transcription factor profiling; actives raise or lower the signal;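 note: endpoint acts as a background internal control marker rather than a target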
Summary of the method: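 After transient transfection of HepG2 with reporter transcription units driven by cis-regulatory promoters, cells receive test chemical for 24 h. Labeled reporter amplicons, digested with HpaI, are sized and quantified by capillary electrophoresis against DMSO.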

[4] = ATG_AP_2_CIS: Attagene CIS-FACTORIAL HepG2 Assay for human Activator Protein 2 (AP-2) (AID 2282932); settings: HepG2 AP-2 cis-reporter, Attagene transcription factor profiling; actives raise or lower the signal
Summary of the method: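 Bidirectional curve fitting against DMSO was applied to reporter mRNA signals from HepG2 cells 24 h after dosing. Cis-promoter reporter units, transiently transfected, were read by RT-PCR plus capillary electrophoresis.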

[5] = ATG_BRE_CIS: Attagene CIS-FACTORIAL HepG2 Assay for human Bone Morphogenetic Protein (BMP) Response Element (BRE) (AID 2282933); settings: HepG2 BMP response element reporter, Attagene transcription factor profiling; actives raise or lower the signal
Summary of the method: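 After a 24 h chemical treatment, transiently transfected HepG2 cells were lysed for RNA; reporter transcripts were quantified by fluorescent RT-PCR and capillary electrophoresis, normalised to DMSO.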

[6] = biological target: Transcription factor E2F1 (Homo sapiens) (UniProt Q01094); experiment: ATG_E2F_CIS: Attagene CIS-FACTORIAL HepG2 Assay for human E2F Transcription Factor 1 (AID 2282935); settings: HepG2 Attagene cis-reporter, E2F reporter RNA transcripts; actives raise or lower the signal
Summary of the method: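 Multiplexed cis-reporter assay: HepG2, transient transfection, 24 h dosing, mRNA quantitation by labeled RT-PCR and CE.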

[7] = ATG_E_Box_CIS: Attagene CIS-FACTORIAL HepG2 Assay for human Enhancer Box (E-box) (AID 2282936); settings: HepG2 E-box cis-reporter transcription, actives raise or lower the signal
Summary of the method: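 Multiplexed CIS reporter system in transiently transfected HepG2 cells measures native transcription factor activity. Reporter RNA after 24 h exposure is profiled by RT-PCR-capillary electrophoresis.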

[8] = ATG_M_61_CIS: Attagene CIS-FACTORIAL HepG2 Assay for M61 Transcription Factor (Internal Marker) (AID 2282937); settings: HepG2 Attagene CIS-FACTORIAL M61 internal marker reporter; actives raise or lower the signal
Summary of the method: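 Readout: fluorescent reporter mRNA fragments resolved by capillary electrophoresis after RT-PCR. Transiently transfected human HepG2 cells carried MRTU constructs reporting endogenous TF activity; 24 h chemical exposure; gain or loss of signal fitted relative to DMSO.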

[9] = ATG_EGR_CIS: Attagene CIS-FACTORIAL HepG2 Assay for human Early Growth Response 1 (EGR1) (AID 2282938); settings: HepG2 Attagene CIS-FACTORIAL EGR reporter mRNA; actives raise or lower the signal
Summary of the method: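 Read-out: fluorescent reporter-mRNA fragments resolved by capillary electrophoresis after RT-PCR, 24 h post-dose in transiently transfected HepG2. Endogenous transcription-factor activity reported via cis-element-regulated reporter units; gain or loss fitted relative to DMSO.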

[10] = ATG_Ets_CIS: Attagene CIS-FACTORIAL HepG2 Assay for human Erythroblast Transformation Specific (ETS) (AID 2282941); settings: HepG2 ETS cis-reporter transcription, actives raise or lower the signal
Summary of the method: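 Human HepG2 hepatoma cells were transiently transfected with promoter-driven reporter constructs and treated for 24 hours. Reporter transcripts were quantified by RT-PCR with fluorescent primer extension; bidirectional curve fitting used DMSO as reference.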

[11] = ATG_FoxO_CIS: Attagene CIS-FACTORIAL HepG2 Assay for human Forkhead box O (FoxO) (AID 2282943); settings: HepG2 Attagene cis-reporter, FoxO element, mRNA; actives raise or lower the signal
Summary of the method: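 HepG2 cells transiently transfected with cis-promoter-driven multiple reporter transcription units; 24 h after chemical dosing, reporter mRNA quantified by RT-PCR, fluorescent primer extension, HpaI digestion and capillary electrophoresis. Bidirectional fitting versus DMSO baseline.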

[12] = ATG_GLI_CIS: Attagene CIS-FACTORIAL HepG2 Assay for human Zinc Finger Protein GLI1 (AID 2282945); settings: HepG2, Attagene cis-factorial reporter mRNA, GLI element; actives raise or lower the signal
Summary of the method: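 HepG2 cells transiently transfected with cis-promoter multiplexed reporter units report endogenous transcription factor activity. After 24 h chemical exposure, reporter mRNA was quantified by RT-PCR, 6-FAM labelling, HpaI digestion and capillary electrophoresis, with bidirectional fitting against DMSO.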

[13] = ATG_ISRE_CIS: Attagene CIS-FACTORIAL HepG2 Assay for human Interferon Regulatory Factor 1 (IRF1) binding to an Interferon-Stimulated Response Element (ISRE) (AID 2282948); settings: HepG2 ISRE cis-reporter (Attagene), mRNA transcription readout; actives raise or lower the signal
Summary of the method: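 Cell-based cis-reporter assay; HepG2; 24 h exposure; reporter mRNA by RT-PCR plus capillary electrophoresis fluorescence; activity in either direction scored relative to DMSO.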

[14] = ATG_M_32_CIS: Attagene CIS-FACTORIAL HepG2 Assay for M32 Transcription Factor (Internal Marker) (AID 2282949); settings: HepG2 Attagene cis-factorial M32 reporter, mRNA; actives raise or lower the signal;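 note: background control marker of the multiplexed CIS panel rather than a real target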
Summary of the method: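 Fluorescent capillary electrophoresis peaks of HpaI-digested, FAM-labelled RT-PCR reporter products give the signal. Source: transiently transfected human liver HepG2 cells, 24 h after chemical dosing; bidirectional fitting against DMSO.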

[15] = ATG_M_06_CIS: Attagene CIS-FACTORIAL HepG2 Assay for M06 Transcription Factor (Internal Marker) (AID 2282950); settings: HepG2 Attagene CIS-FACTORIAL M06 internal marker reporter; actives raise or lower the signal
Summary of the method: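 One of many multiplexed endpoints: HepG2 reporter mRNA after 24 h dosing, detected by RT-PCR and capillary electrophoresis fluorescence; gain or loss of signal analysed against DMSO.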

[16] = ATG_MRE_CIS: Attagene CIS-FACTORIAL HepG2 Assay for human Metal Responsive Element (MRE) (AID 2282954); settings: HepG2 MRE cis-reporter transcription, Attagene multiplex; actives raise or lower the signal
Summary of the method: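 Step one: transfect HepG2 with cis-regulated reporter units. Step two: dose 24 h. Step three: isolate RNA, RT-PCR, 6-FAM label, HpaI digest, capillary electrophoresis. Fit bidirectionally to DMSO.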

[17] = ATG_PXRE_CIS: Attagene CIS-FACTORIAL HepG2 Assay for human Pregnane X Receptor Element (PXRE) (AID 2282957); settings: HepG2 Attagene CIS-FACTORIAL PXRE reporter, mRNA; actives raise or lower the signal
Summary of the method: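 Cis-element reporter mRNA in human hepatoma HepG2 cells is measured 24 h post-dosing by RT-PCR, primer-extension labeling and capillary electrophoresis; gain or loss of signal is fitted relative to DMSO.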

[18] = ATG_Sox_CIS: Attagene CIS-FACTORIAL HepG2 Assay for human SRY-box transcription factor (SOX) (AID 2282960); settings: HepG2 Attagene cis-factorial SOX reporter, mRNA; actives raise or lower the signal
Summary of the method: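 Read-out: fluorescent RT-PCR products of SOX1-linked reporter transcripts resolved by capillary electrophoresis, fitted bidirectionally against DMSO. Transiently transfected HepG2 cells, 24 h after chemical exposure, endogenous transcription factor activity.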

[19] = biological target: Transcription factor Sp1 (Homo sapiens) (UniProt P08047); experiment: ATG_Sp1_CIS: Attagene CIS-FACTORIAL HepG2 Assay for human Specificity Protein 1 (Sp1) (AID 2282961); settings: HepG2 Sp1 cis-reporter transcription, actives raise or lower the signal
Summary of the method: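 Read-out: fluorescence of 6-FAM-labeled, HpaI-digested RT-PCR products separated by capillary electrophoresis. HepG2 cells carried transfected cis-element reporter units and were exposed to chemicals for 24 h; gain or loss of signal fitted relative to DMSO.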

[20] = ATG_SREBP_CIS: Attagene CIS-FACTORIAL HepG2 Assay for human Sterol Regulatory Element Binding (SREBP) (AID 2282962); settings: HepG2 Attagene cis-factorial SREBP reporter, mRNA; actives raise or lower the signal
Summary of the method: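 mRNA induction of transfected cis-promoter reporters in HepG2 cells, 24 h post-dose. Detection: RT-PCR with 6-FAM-labelled products, HpaI digest, capillary electrophoresis. DMSO served as negative control and baseline.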

Measured: AC50

Transcription factor E2F1 (Homo sapiens), sequence (Q01094 whole entry, looked up): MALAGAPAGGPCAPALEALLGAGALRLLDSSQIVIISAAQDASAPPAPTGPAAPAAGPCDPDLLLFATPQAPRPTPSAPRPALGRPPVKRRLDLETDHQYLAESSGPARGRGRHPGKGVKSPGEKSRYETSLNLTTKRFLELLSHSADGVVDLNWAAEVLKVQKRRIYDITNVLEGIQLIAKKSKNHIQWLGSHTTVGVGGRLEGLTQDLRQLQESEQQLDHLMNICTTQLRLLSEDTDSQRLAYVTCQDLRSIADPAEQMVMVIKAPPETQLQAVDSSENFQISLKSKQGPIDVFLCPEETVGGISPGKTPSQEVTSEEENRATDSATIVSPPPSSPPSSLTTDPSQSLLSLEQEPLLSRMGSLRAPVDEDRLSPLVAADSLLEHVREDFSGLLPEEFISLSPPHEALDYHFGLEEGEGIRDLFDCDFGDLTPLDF
Transcription factor Sp1 (Homo sapiens), sequence (P08047 whole entry, looked up): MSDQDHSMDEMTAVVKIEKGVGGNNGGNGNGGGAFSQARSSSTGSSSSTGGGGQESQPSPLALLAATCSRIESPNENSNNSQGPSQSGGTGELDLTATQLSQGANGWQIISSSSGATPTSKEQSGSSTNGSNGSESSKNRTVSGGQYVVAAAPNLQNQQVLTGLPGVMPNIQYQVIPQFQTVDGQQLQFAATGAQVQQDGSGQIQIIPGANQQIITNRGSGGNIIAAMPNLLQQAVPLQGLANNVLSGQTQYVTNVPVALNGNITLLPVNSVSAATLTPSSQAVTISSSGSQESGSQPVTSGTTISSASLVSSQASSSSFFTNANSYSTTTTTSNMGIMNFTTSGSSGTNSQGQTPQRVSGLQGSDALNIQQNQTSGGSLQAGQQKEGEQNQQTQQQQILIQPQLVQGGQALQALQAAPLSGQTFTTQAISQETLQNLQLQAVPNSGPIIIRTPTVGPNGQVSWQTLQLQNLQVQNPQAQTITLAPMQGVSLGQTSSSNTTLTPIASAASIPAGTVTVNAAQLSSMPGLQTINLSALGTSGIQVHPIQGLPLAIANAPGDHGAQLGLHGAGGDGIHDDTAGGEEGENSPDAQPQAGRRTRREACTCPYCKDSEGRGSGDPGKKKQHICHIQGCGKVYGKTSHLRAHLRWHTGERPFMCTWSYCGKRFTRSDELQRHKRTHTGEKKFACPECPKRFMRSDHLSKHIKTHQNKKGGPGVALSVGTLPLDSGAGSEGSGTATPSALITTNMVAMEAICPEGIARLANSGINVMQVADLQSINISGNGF
CCAAT/enhancer-binding protein beta (Homo sapiens), sequence (P17676 whole entry, looked up): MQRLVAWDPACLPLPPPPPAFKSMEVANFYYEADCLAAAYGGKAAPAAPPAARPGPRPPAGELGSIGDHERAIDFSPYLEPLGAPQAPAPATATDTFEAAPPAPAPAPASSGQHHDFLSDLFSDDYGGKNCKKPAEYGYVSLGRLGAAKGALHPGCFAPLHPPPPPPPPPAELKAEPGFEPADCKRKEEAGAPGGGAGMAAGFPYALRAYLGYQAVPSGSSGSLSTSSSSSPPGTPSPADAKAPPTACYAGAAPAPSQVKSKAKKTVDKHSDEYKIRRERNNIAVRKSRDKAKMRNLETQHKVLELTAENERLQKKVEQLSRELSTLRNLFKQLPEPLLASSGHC

CCCCCCCC#N
inactive: all assays above

CCCN[C@H]1CCc2nc(N)sc2C1
inactive: all assays above

CC(=O)CCc1ccccc1
inactive: all assays above

Cc1ccccc1S(=O)(=O)O
active: [17] 70.6 µM | [18] 27 µM
inactive: all other assays above

CC1=NN(c2cc(Cl)c(S(=O)(=O)O)cc2Cl)C(=O)C1N=Nc1ccc(S(=O)(=O)O)cc1 (stereo not given)
active: [17] 100 µM
inactive: all other assays above

CN(C)CCCN1c2ccccc2CCc2ccc(Cl)cc21
active: [4] 7.1 µM | [17] 5.14 µM | [18] 11.1 µM | [20] 15.8 µM
inactive: all other assays above

C=CC(C)(CCC=C(C)C)OC(=O)c1ccccc1 (stereo not given)
active: [3] 100 µM | [16] 177 µM | [17] 6.33 µM
inactive: all other assays above

CCCCCCCCCCC1CO1 (stereo not given)
active: [12] 159 µM | [16] 152 µM | [17] 27 µM | [19] 154 µM | [20] 100 µM
inactive: all other assays above

CO[Si](CCCNCCN)(OC)OC
active: [17] 37.3 µM
inactive: all other assays above

COC(=O)[C@]1(C)CCC[C@@]2(C)[C@H]1CC=C1C=C(C(C)C)CC[C@@H]12
active: [3] 100 µM | [5] 100 µM | [16] 66.1 µM | [17] 3.48 µM
inactive: all other assays above

C1=CCC=C1
inactive: all assays above

Clc1ccccn1
inactive: all assays above

CCCCCCC1CCC(=O)O1 (stereo not given)
inactive: all assays above

CN(C)c1ccc(C(c2ccccc2)c2ccc(N(C)C)cc2)cc1
active: [5] 100 µM | [17] 3.06 µM
inactive: all other assays above

CC/C=C\CC1=C(C)CCC1=O
active: [17] 6.38 µM
inactive: all other assays above

OCCN(CCO)c1cccc(Cl)c1
active: [17] 52.4 µM
inactive: all other assays above

CC1=C(CC=O)C(C)(C)CCC1
active: [17] 0.734 µM
inactive: all other assays above

COC(=O)CCSCCC(=O)OC
inactive: all assays above

Cc1cccnc1
active: [2] 100 µM | [5] 167 µM | [10] 165 µM | [13] 164 µM
inactive: all other assays above

CCCOCCC
inactive: all assays above

O=C(c1ccccc1)c1ccccc1O
active: [13] 161 µM | [17] 26.7 µM
inactive: all other assays above

Cc1ccccc1S(N)(=O)=O
inactive: all assays above

Cc1cc(-n2nc3ccc(Cl)cc3n2)c(O)c(C(C)(C)C)c1
active: [17] 2.86 µM
inactive: all other assays above

CC(C)=CCOC(=O)c1ccccc1
inactive: all assays above

O=C(O)c1cc(Cl)cc(Cl)c1O
active: [17] 68.7 µM
inactive: all other assays above

COc1ccccc1OCC(O)CO (stereo not given)
inactive: all assays above

Cc1cc(C)c(S(=O)(=O)O)cc1N=Nc1cc(S(=O)(=O)O)c2ccccc2c1O
inactive: all assays above

F[B-](F)(F)F
inactive: all assays above
